# Compounds with a hit are over-represented: about 17% of the library has one in this group of screens.
# TGFb SMAD3 inh = blocks TGF-b signaling; AID 588855; Potency, µM (doses to about 46.1 µM), without a hit: at the highest dose activity, negative = inhibition, hits mostly inhibitors; HepG2 CAGA-GFP TGF-b/SMAD3 reporter, GFP fluorescence, 18 h; TGF-beta stimulated, 500 pg/mL final; hit rate 1.2% among 410,000; further: on the % scale 0 is the no-effect control and ±100 the full control effect; nearly all actives have a fitted effect of over 65% in size
#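 GFP signal (ex488/em500-530) from TGF-beta-stimulated HEPG2 CAGA-GFP cells, 500 pg/mL final, 18 h at 37 degrees C in DMEM plus 1% FBS, normalized to unstimulated and DMSO-stimulated controls.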
# HT1080-NT tox = kills 2HG-producing HT-1080-NT fibrosarcoma cells; Potency, µM (titrated, usually from 46.1 µM), without a hit: at the highest dose activity, negative = less viability, actives largely listed as cytotoxic; hit rate 1.6% among 360,000; AID 686970; HT-1080-NT fibrosarcoma viability, CellTiter-Glo ATP luminescence, 48 h;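 further: NT is the 2HG producing partner of a matched IDH1 knockdown line; 0% = DMSO-treated cells and -100% = media-only wells without cells; nearly all actives have a fitted effect of over 55% in size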
#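 Viability by CellTiter-Glo luminescence after 48 h compound exposure at 37C of HT-1080-NT cells (750/well, RPMI, 5% FBS). % activity scaled between DMSO wells and medium-only wells, then curve-fitted and categorized by curve class.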
# HT1080 IDH1KD tx = kills HT-1080 cells with IDH1 knockdown | HT-1080 IDH1 knockdown viability, ATP luminescence, 48 h | Potency, µM (doses to about 46.1 µM), inactives show at the highest dose activity, negative = toxicity, usual class: cytotoxic | hit rate 2% among 360,000 | AID 686971;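 further: 0% = DMSO wells and -100% = cell-free medium wells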
#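 IDH1KD HT-1080 cells, 750/well, RPMI + 5% FBS; compound pinned after 2 h settling; 48 h, 37 °C; CellTiter-Glo luminescence; % activity normalised to DMSO and no-cell wells; curves fitted, classed by r2 and efficacy.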
# HepG2 viability = kills HepG2 cells in TGF-b inhibitor counter-screen; HepG2 CAGA-GFP viability, ATP luminescence, 18 h; Potency, µM (doses to about 46.1 µM), inactives show top-dose activity change, negative = cytotoxicity, hits mostly cytotoxic; hit rate 0.76% among 410,000; AID 588856
#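 CellTiter-Glo luminescence gave cytotoxicity after 18 hours at 37 degrees C. The cells were HepG2 CAGA-GFP in 1% FBS DMEM, stimulated with 500 pg/mL TGF-beta after compound addition. %Activity was normalised to no-cell wells (complete cell-killing) and DMSO (no toxicity), and curves were fitted and classified.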
# TDP1 cell noCPT = qHTS for Inhibitors of human tyrosyl-DNA phosphodiesterase 1 (TDP1): qHTS in cells in absence of CPT; DT40 Tdp1-/- hTDP1 cells, no CPT, ATP luminescence, 48 h; Potency, µM (series often up to 46.2 µM), inactives show top-dose activity change, negative = growth inhibition, most hits filed as inhibitors; hit rate 15% among 420,000; further: on the % scale 0 is the no-effect control and ±100 the full control effect; nearly all actives have a fitted effect of over 55% in size
#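 Cells were dispensed at 400 per well, compounds added by pin tool, plates incubated ≥48 hr at 37 °C, then CellTiter-Glo added for 30 min at room temperature before luminescence reading. Line: DT40 Tdp1-/- complemented with hTDP1; camptothecin omitted.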
# TDP1 cell CPT = growth inhibition of DT40 Tdp1-/-;hTDP1 cells with camptothecin (screen for TDP1 inhibitors) | chicken DT40 Tdp1-/-;hTDP1 cells + 20 nM CPT, ATP luminescence, 48 h | Potency, µM (top dose mostly 46.2 µM), without a hit: top-dose activity change, negative = growth inhibition, most hits filed as inhibitors | hit rate 12% among 420,000; further: on the % scale 0 is the no-effect control and ±100 the full control effect; nearly all actives have a fitted effect of over 55% in size
#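 Chicken DT40 Tdp1-/- cells stably complemented with human TDP1 were seeded at 400 cells/well in medium containing 20 nM camptothecin, exposed to pin-transferred compounds, and grown at 37 °C for at least 48 hr. Viability was read as ATP luminescence.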
# Active calls of the source: *; ? = inconclusive; . = not tested or not shown. The call rests on the fitted dose curve; in most records, active means well fitted curve in the direction sought with a large enough effect; inconclusive means small, poorly fitted or top-dose-only effect, or another doubt; inactive means no such curve, though single readings can be large; an effect the other way counts as inactive or inconclusive. Potency means the concentration at half of the fitted maximal effect.
SMILES,TGFb SMAD3 inh,HT1080-NT tox,HT1080 IDH1KD tx,HepG2 viability,TDP1 cell noCPT,TDP1 cell CPT
O=C(Nc1ccc2oc(-c3ccccc3)nc2c1)c1ccc2ccccc2c1,0.5%,.,.,2.8%,-7.5%,?
CCCCc1ccc(S(=O)(=O)N/N=C(/C)c2ccncc2)cc1,-18.8%,?,5.5%,-0.1%,?,16.4µM*
Cc1ccc(NC(=O)Cn2c(=O)n(CCCCC(=O)NCc3ccccc3Cl)c(=O)c3ccccc32)cc1,-19.7%,.,.,-18.1%,23.1µM*,?
O=c1cc(N/N=C/c2ccccc2)[nH]c(=O)[nH]1,9.1%,3.66µM*,7.31µM*,3.9%,4.61µM*,4.11µM*
CNc1nc(Nc2ccc(C)c(Cl)c2)c2cnn(C)c2n1,-23.3%,-24.8%,?,-15.9%,14.6µM*,23.1µM*
CSc1ncnc2c1cnn2-c1ccc(C)cc1C,?,16.3%,6.6%,-23.9%,?,-28.1%
CCNC(=S)NNC(=O)c1csc2ccccc12,2.4%,-20.2%,?,-19.7%,-13.5%,-13.6%
Cc1ccc(N2NC3(CCN(C(N)=O)CC3)NC2=O)cc1,16.2%,5.8µM*,6.51µM*,6.0%,-9.9%,-2.1%
COc1ccccc1/C=C\C(=O)NCC(=O)N/N=C(/C)c1cccc([N+](=O)[O-])c1,6.1%,-29.0%,?,-0.9%,?,?
O=C(C1=C[C@H](c2csc3ccccc23)C[C@H](OCc2ccc(CO)cc2)O1)N1CCN(Cc2ccc3c(c2)OCO3)CC1,-6.2%,-12.0%,-1.1%,-6.7%,?,16.4µM*
CCCc1nc(SCC(=O)c2ccc(OC)cc2)c2ccccc2n1,-16.8%,-12.5%,-0.3%,-25.4%,?,?
Cc1ccc(NC(=O)CC2Sc3ccccc3NC2=O)c(C)c1 (configuration not stated),13.6%,.,.,5.5%,23.1µM*,?
COc1cccc(Cl)c1NC(=O)N1CCN(c2ccnc3cc(Cl)ccc23)CC1,?,0.5%,-6.3%,-27.4%,23.1µM*,?
CC(C)NC(=O)C1CCN(C(=O)N2CCOc3ccc(Cl)cc32)CC1,-0.4%,.,.,3.0%,?,-27.8%
NC(=O)C1=C[C@H](c2csc3ccccc23)C[C@H](OCCCCO)O1,-33.8%,1.7%,-5.4%,-11.1%,-24.9%,?
CC(C)NC(=S)n1cc(C(=O)c2cc(Cl)cc(Cl)c2O)cn1,-8.9%,-8.4%,-21.0%,-5.1%,-6.1%,-1.4%
C[C@H]1COC(=O)[C@H](Cc2ccc(F)cc2)C/C=C\C[C@@H](CC(=O)N(CCO)Cc2ccccc2)C(=O)N1,-14.4%,1.9%,-0.1%,-15.5%,20.6µM*,14.6µM*
COc1ccc(CN(C(=O)c2ccco2)c2ccccc2)cc1,19.4%,0.1%,-0.4%,-2.4%,?,?
Cc1cc(C)c2c(c1)-c1c(ssc1=S)C(C)(C)N2C(=O)CN1C(=O)c2ccccc2C1=O,-22.5%,-2.5%,-1.6%,-29.3%,?,20.6µM*
Cc1ccc(C)c(CC(=O)N2CCCC(c3cc(C(=O)Nc4ccccc4Cl)no3)C2)c1 (configuration not stated),?,-18.6%,-19.6%,-17.1%,?,?
O=C(C1CCN(CCCc2ccccc2)CC1)N(CCc1ccccc1)Cc1ccccc1,?,?,?,-48.5%,14.6µM*,?
Cc1ccc(C(=O)NC(=C(Cl)Cl)S(=O)(=O)c2ccc(C)cc2)cc1,9.9%,?,?,-32.4%,?,?
COc1ccc(CN(C)C(=O)CCl)cc1,10.7%,?,?,-12.8%,2.59µM*,2.31µM*
CCC1CN(C(=O)N2CCC(C(=O)Nc3cc(C)ccc3C)CC2)c2ccccc2O1 (configuration not stated),?,.,.,-17.8%,13µM*,13µM*
